TGFb inhibitor = blocks TGF-b signaling; HepG2 CAGA-GFP TGF-b/SMAD3 reporter, GFP fluorescence, 18 h; TGF-beta stimulated, 500 pg/mL final; Potency, µM (doses to about 46.1 µM), for the others: at the highest dose activity, negative = inhibition, hits mostly inhibitors; 1.2% of 410,000 active; AID 588855; note: % is set by controls: 0 for no effect and ±100 for the full control effect; nearly all actives have a fitted effect of over 65% in size
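GFP signal (ex488/em500-530) from TGF-beta-stimulated HEPG2 CAGA-GFP cells, 500 pg/mL final, 18 h at 37 degrees C in DMEM plus 1% FBS, normalized to unstimulated and DMSO-stimulated controls.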
ATXN2 expr inh = reduces ATXN2 reporter expression in HEK-293 cells; HEK-293 ATXN2-luciferase reporter, luminescence, 24 h; Potency, µM (highest dose often 57 µM), for inactives: at the highest dose activity change, negative = inhibition, usual class: inhibitors; 0.72% of 360,000 active; AID 1745845; note: % is set by controls: 0 for no effect and ±100 for the full control effect; nearly all actives have a fitted effect of over 55% in size
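ATXN2-luciferase reporter cells (luciferase flanked by upstream and downstream ATXN2 gene portions) were treated 24 h at 37 °C with compounds at up to 57 uM. SteadyGlo luminescence gave expression; GF-AFC fluorescence gave viability.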
HT1080 IDH1KD tx = kills HT-1080 cells with IDH1 knockdown. HT-1080 IDH1 knockdown viability, ATP luminescence, 48 h. Potency, µM (doses to about 46.1 µM), for the others: at the top dose activity, negative = toxicity, most hits filed as cytotoxic. 2% of 360,000 active. AID 686971;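 note: 0% = DMSO wells and -100% = cell-free medium wells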
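After a 2 h attachment period, IDH1KD HT-1080 cells took pin-transferred compound for 48 h at 37 °C; ATP-based luminescence after 10 min room-temperature reagent incubation reported viability.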
S2 tox = viability counter-screen for ATXN expression inhibitors. S2 cells (HEK-293 line with an ATXN2-luciferase reporter) viability, CellTiter-Fluor protease fluorescence, 24 h. Potency, µM (top dose mostly 56.7 µM), hits mostly cytotoxic. 0.49% of 400,000 active; note: nearly all actives have a fitted effect of over 40% in size
HepG2 tox-1 = HepG2 cytotoxicity, counter-screen for TGF-b inhibitors | HepG2 CAGA-GFP viability, ATP luminescence, 18 h | Potency, µM (top dose mostly 46.1 µM), for inactives: at the top dose activity change, negative = cytotoxicity, hits mostly cytotoxic | 0.76% of 410,000 active | AID 588856
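HepG2 CAGA-GFP cells (1000/well, DMEM with 1% FBS) received compound, then TGF-beta at 500 pg/mL final, and were incubated 18 hours at 37 degrees C. Viability was read by CellTiter-Glo luminescence. Media-only wells were set as complete cell-killing and DMSO as no toxicity.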
HT1080-NT tox = kills 2HG-producing HT-1080-NT fibrosarcoma cells; HT-1080-NT fibrosarcoma viability, CellTiter-Glo ATP luminescence, 48 h; 1.6% of 360,000 active; AID 686970; Potency, µM (titrated, usually from 46.1 µM), for the others: at the top dose activity, negative = less viability, most hits filed as cytotoxic;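 note: NT is the 2HG producing partner of a matched IDH1 knockdown line; 0% = DMSO-treated cells and -100% = media-only wells without cells; nearly all actives have a fitted effect of over 55% in size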
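Luminescent CellTiter-Glo readout after 48 hours of compound exposure at 37 degrees C defined viability of HT-1080-NT cells. Activity was normalized to DMSO wells and cell-free media wells; concentration-response curves were fitted and assigned curve classes.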
TGFb CAGA inh = confirmation of TGF-b signaling inhibitors in HepG2 reporter cells; shares compounds with TGFb inhibitor; HepG2 CAGA-GFP TGF-b reporter, GFP fluorescence, 18 h; cells stimulated with TGF-beta, 500 pg/mL; Potency, µM (doses to about 46.1 µM), without a hit: top-dose activity, negative = inhibition, most hits filed as inhibitors; 63% of 1,600 active; AID 720534; note: % is set by controls: 0 for no effect and ±100 for the full control effect; nearly all actives have a fitted effect of over 65% in size
HepG2 tox-2 = HepG2 cytotoxicity, TGF-b inhibitor counterscreen. shares compounds with TGFb inhibitor. HepG2 CAGA-GFP viability, ATP luminescence, 18 h; cells stimulated with TGF-beta, 500 pg/mL. Potency, µM (highest dose often 46.1 µM), inactives show at the highest dose activity, negative = cytotoxicity, hits mostly inhibitors. 27% of 1,600 active; note: % is set by controls: 0 for no effect and ±100 for the full control effect; nearly all actives have a fitted effect of over 70% in size
TGFb CCL64 inh = blocks TGF-b signaling in CCL64 reporter cells; shares compounds with TGFb inhibitor; CCL64 CAGA-GFP reporter, TGF-b stimulated, GFP fluorescence, 18 h; Potency, µM (titrated, usually from 46.1 µM), inactives show at the highest dose activity, negative = inhibition, most hits filed as inhibitors; 41% of 1,600 active; note: nearly all actives have a fitted effect of over 65% in size
TGFb COP inh = validation of TGF-b inhibitors in HepG2 COP promoter reporter. shares compounds with TGFb inhibitor. 3% of 1,600 active. AID 720537. HepG2 COP-GFP TGF-b reporter, GFP fluorescence, 18 h; cells stimulated by added recombinant TGF-beta. Potency, µM (top dose mostly 46.1 µM), without a hit: at the top dose activity, negative = inhibition, usual class: inhibitors; note: nearly all actives have a fitted effect of over 70% in size
Active calls of the source: *; i = inactive; ? = inconclusive; / = not tested or not shown; ! = a repeat was not active; [ ] = dose if it differs, or a comment. Rows were chosen to be rich in hits. Some 3.9% of all compounds tested hit in one or more screens of this group. Calls come from the whole dose curve; as a rule, active = well fitted curve in the direction sought with a large enough effect; inconclusive = small, poorly fitted or top-dose-only effect, or another doubt; inactive = no such curve, though single readings can be large; an effect the other way counts as inactive or inconclusive. Potency is the fitted concentration of half-maximal effect.

SMILES | TGFb inhibitor | ATXN2 expr inh | HT1080 IDH1KD tx | S2 tox | HepG2 tox-1 | HT1080-NT tox | TGFb CAGA inh | HepG2 tox-2 | TGFb CCL64 inh | TGFb COP inh
CC[C@@H]1C(c2ccccc2)=NN(c2ccccc2)[C@H]1C(=O)N1CCOC1=O | ? | -12% | -22% | / | -20% | -25% | -13% | 0% | -2% | -10%
O=C(NC[C@H](O)CO)c1ccncc1Nc1ccc(I)cc1F | / | 2% | / | / | / | / | / | / | / | /
C[C@H]1CN(C2CCCCC2)C(=O)[C@@H]1CC(=O)NCc1ccccc1 | ? | 0% | 0% | i | -2% | 0% | / | / | / | /
COC(=O)c1c(NC(NC(C)=O)C(Cl)(Cl)Cl)sc2c1CCCC2 (stereo unspecified) | 13µM* | -14% | -6% | i | -26% | -17% | 15µM* | -22% | 16µM* | 4%
COc1cc(/C=C2\COC/C(=C\c3cc(OC)c(OC)c(OC)c3)C2=O)cc(OC)c1OC | 0.63µM* | 3.2µM* | 0.52µM* | ? | 3.5µM* | ? | 1.3µM* | 1.3µM* | 1.3µM* | 52%
COc1ccc(N=c2cc(-c3ccc(OC)cc3)oc3ccccc23)cc1 | ? | ? | ? | ? | -12% | -16% | / | / | / | /
CCCCn1c(NC(=O)c2ccco2)c(S(=O)(=O)c2ccc(C)cc2)c2nc3ccccc3nc21 | ? | 2% | -18% | / | -6% | ? | 3% | -20% | 16µM* | 32%
Cc1ccc(-c2csc(Cc3nc(-c4cc5ccccc5oc4=O)cs3)n2)cc1 | ? | -19% | 13% | i | -16% | -2% | ? | -16% | 5% | -1%
CCC(C)NS(=O)(=O)c1ccc(S(=O)(=O)N2CC=C(c3ccc(F)cc3)CC2)cc1 (stereo unspecified) | 8.9µM* | -29% | -16% | i | -32% | -13% | ? | -16% | ? | 15%
COc1ccc(/C=N/NC(=S)Nc2cc(S(=O)(=O)N3CCOCC3)ccc2N2CCOCC2)cc1O | ? | -18% | 16µM* | i | -30% | 21µM* | / | / | / | /
CCC(C)NC(=O)C1=CCN(S(=O)(=O)c2ccc(C)cc2)CC1 (stereo unspecified) | 3% | 4% | 12% | i | -2% | 3% | / | / | / | /
O=C(Nc1cc(Sc2ccccn2)cc([N+](=O)[O-])c1)c1cccc(F)c1 | 11µM* | -10% | ? | ? | -18% | -25% | 10µM* | ? | 13µM* | 77%
CN(C)CC(C)(C)CNC(=O)c1cnn(-c2nccc(-c3ccc4c(c3)OCO4)n2)c1-c1ccco1 | / | / | / | i | / | / | / | / | / | /
Cc1cnc2c(C)cccc2c1C | -7% | / | / | / | 26% | / | / | / | / | /
COc1cccc(C2c3cc4c(cc3OC(NNC(N)=O)C2C)OCO4)c1O (stereo unspecified) | 10µM* | 10% | 6.5µM* | ? | 3% | 4.6µM* | 8.2µM* | -19% | ? | -15%
CCC(=O)Nc1nc2ccccc2n1Cc1ccccc1Cl | ? | / | -14% | ? | -37% | ? | / | / | / | /
CCOc1ccc2nc(N3CCCC(C(=O)NCc4ccccc4OC)C3)sc2c1 (stereo unspecified) | ? | / | / | / | 10% | / | / | / | / | /
O=C1OC2(c3ccc(O)cc3Oc3cc(O)ccc32)c2ccccc21 | / | 0% | / | ? | / | / | / | / | / | /
Cc1ccc(Nc2nc(-c3ccncc3)nc3ccccc23)cc1 | 8% | ? | 1% | i | -12% | -10% | 5% | ? | -9% | 22%
COc1ccc(/C=C/C(=O)c2cc(Cl)cc(Cl)c2O)c(OC)c1 | 2% | -4% | 0% | i | 10% | 19% | / | / | / | /
O=C(Nc1ccc(N2CCN(C(=O)c3ccccc3)CC2)cc1)c1ccc([N+](=O)[O-])o1 | 5.6µM* | / | ? | ? | 13µM* | 7.3µM* | 7.3µM* | 23µM* | ? | -21%
O=C(CN1C(=O)C2(CCCC2)NC[C@H]1c1cc(F)cc(F)c1)Nc1ccc2c(c1)C[C@@]1(C2)C(=O)Nc2ncccc21 | / | -1% | / | / | / | / | / | / | / | /
CCOC(=O)C1=CCN(S(=O)(=O)c2ccc(C)cc2)C1c1ccccc1 (stereo unspecified) | 7% | -20% | 1% | ? | -29% | -2% | / | / | / | /
O=C1c2cccnc2C(=O)N1CO | 1% | -2% | 1%[9.24 µM] | i | 13% | 9% | / | / | / | /
CN(C)CCNC(=O)c1cccc2[nH]c(-c3ccncc3)nc12 | 10µM* | ? | ? | ? | -41% | -9% | 16µM* | 21µM* | 13µM* | 21%
CC(C)c1ccccc1OCC(=O)NC1CCCc2ccccc21 (stereo unspecified) | 16µM* | -26% | ? | i | -8% | -16% | 18µM* | ? | ? | 11%
NC(=O)c1cccc(-c2ccnc3c2CC(C(=O)Nc2cccc(C(F)(F)F)c2)O3)c1 (stereo unspecified) | 13µM* | ? | ? | i | -27% | ? | 21µM* | -28% | 7% | 31%
CC1(C)NC(=O)N(CCOCCOc2ccc3ccccc3c2Br)C1=O | -18% | 56% | ? | ? | -22% | -16% | / | / | / | /

Assay outcomes (PubChem BioAssay)
